# PubChem BioAssay (NCATS)
# Records with an inconclusive call do not appear. A call without a number means that no potency is given here. Activity calls are given as the source filed them. Calls come from the whole dose curve; as a rule, active = well fitted curve in the direction sought with a large enough effect; inconclusive = small, poorly fitted or top-dose-only effect, or another doubt; inactive = no such curve, though single readings can be large; an effect the other way counts as inactive or inconclusive.
# Experiments:
# [1] = target: Aldehyde dehydrogenase, mitochondrial (Homo sapiens) (UniProt P05091); assay: qHTS for Inhibitors of the Aldehyde Dehydrogenase Family (ALDH2) Primary screen (AID 2061308); conditions: ALDH2 enzyme inhibition qHTS, 1536-well; series mostly up to 56 µM; note: nearly all actives have a fitted effect of over 55% in size
# [2] = target: Retinaldehyde dehydrogenase 3 (Homo sapiens) (UniProt P47895); assay: qHTS for Inhibitors of the Aldehyde Dehydrogenase Family (ALDH1A3) Primary screen (AID 2061315); conditions: ALDH inhibition qHTS; series mostly up to 56 µM
Compound,Potency [1],Potency [2]
COc1ccc(NC(=O)c2cnn3c(C)cc(C)nc23)cc1Cl,inactive,inactive
Cc1ccccc1-c1ccc(=O)n(CC(=O)NCCc2ccccc2)n1,inactive,inactive
Cc1cc(C)nc(NC(=S)N2CCN(c3ncccc3Cl)CC2)c1,inactive,inactive
N[C@@H](Cc1ccccc1)C(=O)Nc1ccc(Cl)cc1C(=O)c1ccc[nH]1,inactive,inactive
c1nc(NCc2ccc3c(c2)OCO3)c2cc(-c3ccoc3)ccc2n1,inactive,inactive
COc1cccc(CCN2C(=O)c3ccccc3NC2c2ccc(OC)c(COc3c(C)cc(NC(C)=O)cc3C)c2)c1 (configuration not stated),inactive,inactive
Cc1cc(C)nc(NC(=S)N2CCN(c3cccc(S(C)=O)c3)CC2)c1 (configuration not stated),inactive,inactive
Nc1nc2c(ncn2C2OC3COP(=O)(O)OC3C2O)c(=O)[nH]1 (configuration not stated),inactive,inactive
CC(=O)C1CCN(c2ncc(-c3ccc4c(c3)OCCCO4)s2)CC1,inactive,inactive
CCC(O)(c1nnc(NCc2ccc3c(-c4ccc(F)cc4)cc(=O)oc3c2)o1)C(F)(F)F (configuration not stated),inactive,inactive
NC[C@@H](O)c1ccc(O)c(O)c1,inactive,inactive
CC(=O)c1cccc(-c2ccc(-c3nc4ccccc4c(=O)[nH]3)o2)c1,inactive,inactive
CCOc1ccc(CCNC(=O)c2cc3sccc3n2CCN2CCN(C)CC2)cc1OCC,inactive,inactive
CCCCN1C(=O)c2ccccc2C1=O,inactive,inactive
CN1C2CCC1CC(OC(=O)[C@H](CO)c1ccccc1)C2 (some centres not stated),inactive,inactive
CN(c1ccc(NC(=O)Nc2ccccc2)cc1)S(=O)(=O)c1cnn(-c2ccc(F)cc2)c1,inactive,inactive
